Screens: PubChem, University of Kansas High Throughput Screening Laboratory
Pf apPOL block = Pf-apPOL inhibitors, biochemical, fluorescence. Recombinant Pf-apPOL, molecular beacon fluorescence, 1.5 h. inhibition, % at 10 µM. actives 0.25% (n = 210,000). AID 1794808, 2022
mHTT-CaM PPI inh = mutant huntingtin-calmodulin interaction inhibitors – biochemical, AlphaScreen, primary screen; actives 3.6% (n = 190,000); AID 1671202, 2021; AlphaScreen His-mHTT/GST-CaM binding, luminescence; inhibition, % at 15 µM
Numbers stand for hits; i = inactive. Compounds with a hit are over-represented: about 3.5% of the library has one in this group of screens. Rule as the data show it: active = inhibition above about 50%; inactive = the rest.

SMILES | Pf apPOL block | mHTT-CaM PPI inh
COc1ccccc1CC(=O)NCC1OCCc2ccccc21 (centres undefined) | i | i
O=C(c1nn2c(c1Cl)NC(c1ccccc1)CC2C(F)(F)F)N1CCCCC1 (centres undefined) | i | i
CCOc1ccc(-c2nc3cc(N=Cc4cccc(OC)c4O)ccc3o2)cc1 | i | i
COc1cc([N+](=O)[O-])ccc1-c1ccc(C(=O)Nc2cccnc2)o1 | i | 61
COc1ccc(C)cc1S(=O)(=O)n1nc(C)cc1C | i | i
c1cncc(C(N2CCOCC2)N2CCOCC2)c1 | i | i
COc1ccc(CN(CCC(c2ccc3c(c2)OCO3)c2ccccc2OC)C(C)=O)cc1OC (centres undefined) | i | 68
NS(=O)(=O)c1ccc(NS(=O)(=O)c2ccc(NC(=O)Nc3ccccc3)cc2)cc1 | i | 96
Cc1ccc(C)c(N2CCN(C(=O)c3ccc(SCc4cccnc4)c([N+](=O)[O-])c3)CC2)c1 | i | 65
O=C(c1cccc(F)c1)N1CCC(COc2ccccc2C(=O)N2CCOCC2)CC1 | i | i
COc1ccc(C2CC(c3ccc(Br)cc3)=NN2C(C)=O)cc1OC (centres undefined) | i | i
COc1ccc(S(=O)(=O)N=C2C=CC(=O)c3ccccc32)cc1 | i | 98.0
Cc1sc2c(c1C)c(=O)n(-c1ccccc1)c1nnc(SC(C)C)n21 | i | i
COc1ccc(OC)c(NC(=O)Cn2nc3c(cc2=O)CC(C)CC3)c1 (centres undefined) | i | i
CSc1cccc(NC(=O)CN(c2ccc(Cl)cc2)S(C)(=O)=O)c1 | i | i
Cc1ccc(-c2cc(C(=O)Nc3ccncc3)c3ccccc3n2)o1 | i | 74
Cc1ccc(-c2csc3c(=O)n(CC(=O)Nc4ccc(F)cc4)cnc23)cc1 | i | i
Cc1[nH]n(-c2ccccc2)c(=O)c1C=Nc1cc(Br)ccc1O | i | 89.0
COc1ccc(C=C2Oc3cc(C)c(CN4CCN(C)CC4)c(O)c3C2=O)cc1 | i | 79
Cc1ccc2c(c1)C(=O)NC1(CCN(C(=O)NC3CCCCC3)CC1)N2C | i | i
Oc1ccc(-c2[nH]ncc2Oc2ccccc2)c(O)c1 | i | i
NC(N)=Nc1nc(-c2ccccc2)c(-c2ccccc2)s1 | i | 100
CCN(CC)CCCNC(=O)CC1CCN(C(=O)c2ccc(C)cc2)CC1 | i | i
Cc1ccccc1N1CCC(C(=O)NCc2ccccc2F)C1=O (centres undefined) | i | i
O=C(c1cc(F)ccc1F)N1CCC(CCOCc2ccc(F)cc2)CC1 | i | i
SMILES | Pf apPOL block | mHTT-CaM PPI inh
Cc1cccc(C2SC(=O)NC3=C2C(=O)c2ccccc23)c1 (centres undefined) | i | i
CC(C)N(CCCNC(=O)c1csc2c1CCCC2)Cc1ccccc1 | i | i
COc1ccc(C(NC(=O)CC(C)C)c2ccc3cccnc3c2O)cc1OC (centres undefined) | i | i
CCCNC(=O)CCC1CCCN(c2cc(NC3CC3)ncn2)C1 (centres undefined) | i | i
CCCOc1ccc(CN2CCCC2c2cc(CC)no2)cc1OC (centres undefined) | i | i
C=CCOC(=O)COc1cc2oc(C)c(-c3ccc4c(c3)OCCO4)c(=O)c2cc1CC | i | i
Cc1ccc(NC(=O)c2cccc(S(=O)(=O)N3CCOCC3)c2)nc1 | i | i
O=C1CCCC2=C1C(c1ccccc1C(F)(F)F)c1c(ccc3ncccc13)N2 (centres undefined) | i | i
Cc1ccccc1NC(=O)c1ccc(C)c(S(=O)(=O)Nc2cccc(C(=O)O)c2)c1 | i | i
Cc1ccc(C(c2ccc(C)o2)c2cc3c(cc2[N+](=O)[O-])OCO3)o1 | i | 72.0
CC(NC(=O)c1ccco1)C(=O)O (centres undefined) | i | i
CC1=C(C)CC2C(=O)C3=C(C(=O)C2C1)C1c2ccccc2C3c2ccccc21 (centres undefined) | i | 61
COc1ccccc1N1CCN(C(=O)c2nn(-c3ccc(F)cc3)c(=O)cc2OC)CC1 | i | i
CN(CC1OCCO1)c1ccc(N2C(=O)CCC2=O)cc1[N+](=O)[O-] | i | i
Cc1ccc(C)c(N2CCN(C(=O)c3c(C)sc4ccn(C)c(=O)c34)CC2)c1 | i | 91.5
Cc1ccc(C)c(N2CCN(C(=O)c3ccc(-c4cccnc4)nc3)CC2)c1 | i | 64
O=C1C(=Cc2ccccc2)Oc2c1ccc1c2CN(Cc2cccnc2)CO1 | i | i
CCCOc1ccc(/C=C2/C(=O)ON=C2C)cc1Cl | i | 58
Cc1ccc(-c2csc(/C(C#N)=C/c3ccco3)n2)cc1 | 53 | i
CCN1C(=O)Cc2cc(C(=O)NC(C)c3ccc(F)cc3)ccc21 (centres undefined) | i | i
Cc1cccc(N2CCC(C(=O)NCc3ccccc3F)C2=O)c1 (centres undefined) | i | i
Cc1ccc(NC(=O)Cc2nc(-c3ccccn3)n[nH]2)cc1C | i | 95.7
C[C@H](c1ccccc1)N1C[C@H](COCc2ccccc2)Oc2cc(N3CCC[C@H]3CO)ccc2S1(=O)=O | i | i
COC(=O)c1ccc(-c2csc(NC(=O)c3cc(C)no3)n2)cc1 | i | i
